Screens deposited in PubChem by National Center for Advancing Translational Sciences (NCATS).
Many of the other results were omitted from the sample, so hits are more common in it than they were.
AMA1-RON2 inh = disrupts binding of P. falciparum AMA1 to RON2; Potency, µM (highest dose often 58.2 µM), inactives show top-dose activity change, negative = inhibition, hits mostly inhibitors; hit rate 0.2% among 360,000; AlphaScreen AMA1-biotinylated RON2 peptide binding;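 also: potency is read from the fitted curve at half-maximal effect; 0% = vehicle wells and -100% = peptide control; nearly all actives have a fitted effect of over 45% in size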
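AMA1 (3D7) with his tag at 25 nM final met compounds first, then biotinylated RON2 peptide at 25 nM; detection used donor plus acceptor beads, 10 µg/mL apiece, read by AlphaScreen after 30 min at room temperature.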
Cycloheximide cs = counter-screen for Shiga toxin inhibitors: cycloheximide protein synthesis inhibition | cell reporter, cycloheximide protein synthesis inhibition counterscreen | max response, % | hit rate 12% among 300,000 | AID 2314; in the data active = max response mostly above about 13%, no sharp cut-off; inactive = mostly below about 14%; also: read at 38.3 µM for the half of the compounds with a filed dose; 0% is about no effect
Shiga toxin inh = Shiga toxin inhibition. Vero cells, Shiga toxin protein synthesis inhibition reporter. inhibition, % at 38.7 µM. hit rate 9.2% among 290,000. AID 2315; in the data active = inhibition mostly above about 28%, no sharp cut-off; inactive = mostly below about 43%; also: 0% is about no effect
SARS PLpro yeast = inhibitors of SARS-CoV papain-like protease in yeast; S. cerevisiae expressing SARS-CoV PLpro, growth rescue; Potency, µM (doses to about 32.9 µM), for the others: at the highest dose activity, positive = growth rescue, actives largely listed as activators; hit rate 0.19% among 330,000; calls by dose curve; also: potency is read from the fitted curve at half-maximal effect; 0% is about no effect; nearly all actives have a fitted effect of over 55% in size
AmpC detergent = AmpC beta-lactamase inhibition with detergent present; hit rate 0.041% among 370,000; AmpC hydrolysis of nitrocefin, absorbance 480 nm, 0.01% Triton; Potency, µM (titrated, usually from 114 µM), for the others: top-dose activity change, negative = inhibition, most hits filed as inhibitors; P00811; AID 485294;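 also: potency is read from the fitted curve at half-maximal effect; 0% = no-compound wells and -100% = no-enzyme wells; nearly all actives have a fitted effect of over 25% in size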
Target sequence (P00811 whole entry, looked up): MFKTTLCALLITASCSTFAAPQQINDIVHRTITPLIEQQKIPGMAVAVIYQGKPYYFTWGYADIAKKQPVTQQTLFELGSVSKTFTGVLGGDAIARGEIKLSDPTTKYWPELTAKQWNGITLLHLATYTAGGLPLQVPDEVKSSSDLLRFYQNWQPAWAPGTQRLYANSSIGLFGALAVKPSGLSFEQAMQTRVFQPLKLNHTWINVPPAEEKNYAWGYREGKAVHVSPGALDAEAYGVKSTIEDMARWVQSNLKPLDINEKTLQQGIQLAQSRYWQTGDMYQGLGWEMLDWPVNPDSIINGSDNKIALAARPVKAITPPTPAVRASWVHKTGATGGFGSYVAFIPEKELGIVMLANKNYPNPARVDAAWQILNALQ
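20 mM phosphate pH 7.0 + 0.01% (detergent screen) or 0.0001% Triton X-100; 5.3 nM AmpC reagent; cpd preinc 15 min RT; nitrocefin (800 uM stock) to start; A480 q20 s × 4 min; Activity was normalised to no-enzyme and no-compound control wells.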
AmpC no deterg = blocks E. coli AmpC beta-lactamase in detergent-free assay; P00811; AmpC nitrocefin hydrolysis, absorbance 480 nm, 0.0001% Triton; Potency, µM (top dose mostly 57.1 µM), for inactives: top-dose activity change, negative = inhibition, most hits filed as inhibitors; hit rate 0.52% among 330,000; AID 485341;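 also: potency is read from the fitted curve at half-maximal effect; plate controls were no compound for no effect and no enzyme for full effect; nearly all actives have a fitted effect of over 20% in size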
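AmpC (5.3 nM in the dispensed reagent) in 20 mM phosphate pH 7.0 with 0.01% (detergent screen) or 0.0001% Triton X-100 was preincubated with compounds for 15 min at room temperature. Nitrocefin was then added from an 800 uM solution, and hydrolysis was followed at 480 nm.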
The depositor's hits bear a star; u = inconclusive; x = no result shown; [ ] = remark or other dose. Unless noted, calls follow the shape of the dose curve; as a rule, active = well fitted curve in the direction sought with a large enough effect; inconclusive = small, poorly fitted or top-dose-only effect, or another doubt; inactive = no such curve, though single readings can be large; an effect the other way counts as inactive or inconclusive.

SMILES | AMA1-RON2 inh | Cycloheximide cs | Shiga toxin inh | SARS PLpro yeast | AmpC detergent | AmpC no deterg
COc1ccc(C2=Nc3ccccc3OC2)cc1 | 24% | 46* | 99* | -16% | -12% | -25%
O=C(N/N=C1/CC(c2ccccc2)Oc2ccccc21)C1CC1 (stereo not given) | 15% | -5 | 23 | 18% | -2% | -7%
Cc1ccc(C(=O)COC(=O)c2cccs2)cc1 | 5% | 11 | -2 | -5% | -8% | -19%
Nc1c(C(=O)N2CCOCC2)oc2ccccc12 | 3% | 18* | 15 | -1% | -1% | 1%
COCCn1c(SCC(=O)N2CCCC2)nnc1-c1ccoc1C | 0% | 13 | 82* | 1% | -15% | -8%
COc1cc(/C=N/n2cnnc2)ccc1OC(=O)c1cccnc1 | -5% | -2 | -6 | 2% | -5% | -13%
Cc1cc(Nc2cc(F)ccc2C)n2ncnc2n1 | -2% | -3 | 10 | 24% | -4% | 28µM*
Cc1ccc(-c2nc(-c3cccnc3)no2)c(C)c1 | -6% | 36* | 108* | -5% | 0% | -7%
Cc1ccc(Nc2nnc(SCC(=O)c3ccc(O)cc3O)s2)cc1 | 8% | 16 | 16 | 2% | -2% | 11µM*
Cc1nc(CSc2ccc(Br)cc2)cs1 | 2% | 23* | 49* | 0% | 3% | -12%
COc1ccc(-c2cccc(C(=O)N3CCOCC3)c2)cc1 | 3% | 30* | 57* | 6% | u | 14%
CN1c2ccccc2C(=O)/C(=C\Nc2ncccn2)S1(=O)=O | 0% | 11 | 19 | 0% | -11% | -28%
COc1cc2oc(=O)c3c(c2cc1OCC(=O)c1c(C)n(C)c2ccccc12)CCCC3 | 0%[11.6 µM] | -2 | 4 | -12% | 1% | 2%
CCOC(=O)c1scc(-c2ccc(C)cc2)c1S(=O)(=O)N1CCN(c2ccccc2F)CC1 | x | x | x | x | 0% | x
COc1cccc(C(=O)Nn2cnnc2)c1 | -3% | 11* | 34 | 1% | -3% | -21%
COc1ccccc1NC(=S)NNC(=O)c1ccccc1Br | 101% | 27* | 88* | 11% | -10% | -17%
CC(=O)Nc1c(C(=O)c2ccccc2)oc2ccccc12 | 2% | -5 | -11 | 0% | 0% | -2%
CC(C)(C)c1ccc2c(c1)C(=O)c1ccccc1C2=O | u | 32* | 77* | -24% | -12% | -24%
Clc1ccc(-c2cc(-c3nnc4n3CCCCC4)c3ccccc3n2)cc1 | 3%[11.6 µM] | -2 | 0 | 13% | -2% | -11%
Cc1ccc(NC(=S)Nc2ccccn2)cc1C | 48% | 65* | 85* | 2% | -3% | -38%
CN1/C(=C\C(=O)c2cccnc2)Sc2ccccc21 | 5% | 42* | 93* | -2% | 7% | -12%
CC(=O)c1c(C)[nH]c(C(=O)Nc2nccs2)c1C | 9% | 40* | 93* | -1% | -4% | -26%
CN(C)c1ccc(C(=S)Nc2ccccc2)cc1 | -26% | 89* | 128* | -3% | -2% | -18%
CCN(CC)C(=O)CSc1nc2c(sc(=S)n2-c2ccccc2)c(=O)n1-c1ccc(OC)c(OC)c1 | 0% | -1 | 17 | 2% | -2% | 189%
O=C(NC(=S)Nc1ccccc1)c1csnn1 | 11% | 22* | 27 | -8% | u | -43%
SMILES | AMA1-RON2 inh | Cycloheximide cs | Shiga toxin inh | SARS PLpro yeast | AmpC detergent | AmpC no deterg
C[C@]12C(=O)N(c3ccc(F)cc3)C(=O)N1[C@@H]1c3ccccc3OC[C@@H]1[C@H]2c1ccccc1 | 0% | 0 | -2 | -3% | -8% | -38%
Cc1ccc(-c2cn(-c3ccccc3)c(SCC(N)=O)n2)cc1C | -15% | 37* | 43* | -11% | u | 35%
CCOC(=O)C1CCN(c2c(-c3ccccc3)c3cc(Cl)ccc3[nH]c2=O)CC1 | -1% | -1 | 26 | 18% | 5% | -17%
CCOc1ccc(CCNC(=O)c2cc3cc4ccc(OC)cc4nc3s2)cc1OCC | x | x | x | x | 10% | x
CCc1cc(C(=O)c2ccc(OC)cc2)c(N)s1 | -14% | 8 | 22 | -1% | -1% | -30%
CC(C)Sc1nc(N)c2c3c(sc2n1)CN(C)CC3 | 2% | 16* | 21 | -4% | u | -19%
Nc1c(/C=C2\C=Nc3ccccc32)c(=O)nc2sc(CC(=O)N3CCOCC3)nn12 | -4% | -3 | 9 | 5% | 1% | 4%
CCCCCc1nnc(N)s1 | 4% | -6 | -2 | -1% | -4% | -6%
CCCn1nc(NC(=O)c2cccs2)c2cc3cc(C)ccc3nc21 | 107% | 25* | 37* | -13% | 2% | 44%
Cc1cnc(C(=O)Nc2ccc(C(=O)N(C)C3CCCCC3)cc2)cn1 | x | -2 | -13 | 4% | -12% | -5%
CC(=O)N(C(C)=O)c1ncc2c([nH]c3ccccc32)c1C#N | -5% | 8 | -12 | 1% | -7% | -3%
O=C(NNC(=O)c1cnccn1)c1ccc(Cl)cc1 | 75% | 22* | 23 | 0% | 4% | 0%
Cc1ccc(-n2ncc3c2CC(C)(C)CC3NC(=O)CN2CCCC2=O)cc1 (stereo not given) | 20% | -1 | -10 | -3% | -2% | 59%
CCCCOCCCNC(=O)COc1ccccc1 | 20% | -2 | -8 | u | 0% | 0%
CC1=C(C(=O)Nc2ccc(CC(=O)NCc3ccc(OC(C)C)cc3)cc2)SCCO1 | -5% | 42* | 82* | 17% | 0% | -7%
COc1ccc(NC(=O)C(OC(=O)c2cnccn2)c2ccccc2)cc1Cl (stereo not given) | -9% | 17* | 53 | 1% | 3% | 10%
O=C(COC(=O)c1ccc(Cl)nc1)Nc1ccc(Cl)cc1 | 5% | x | x | -1% | -18% | -6%
Cc1cccc(-c2noc(CSc3ccccc3)n2)c1 | 223% | 44* | 67* | -7% | 2% | -36%
Cc1cc(C)nc(Nc2cccc(C(F)(F)F)c2)n1 | 3% | 2 | 15 | -1% | 1% | 16%
C[C@H](CO)N1C[C@H](C)[C@@H](CN(C)S(=O)(=O)c2ccc(-n3cccn3)cc2)OCc2cnnn2CCCC1=O | 1% | x | x | x | x | x
CC(=O)NC(CCS(C)(=O)=O)C(=O)Nc1ccc2c(c1)OCCO2 (stereo not given) | -2% | 11 | 42* | 1% | 4% | -11%
O=C(O)CC1SC(=Nc2ccccc2)N(c2ccccc2)C1=O (stereo not given) | 8% | 1 | -8 | 7% | 8% | -16%
CCOc1cc(/C=N/O)ccc1OCc1ccc([N+](=O)[O-])cc1 | -8% | 9 | 37* | -2% | -14% | -44%
O=C(c1ccc(Br)o1)N1CCc2ccccc21 | x | 44* | 87* | -3% | 8% | -18%
